Source: PubChem
PLAP act: PLAP enzyme activators, biochemical, luminescence, HTS; Alkaline phosphatase, placental type (Homo sapiens), P05187; purified PLAP enzyme, luminescent substrate read-out; stronger effect = higher value; activation fold at 20 µM; 96,000 compounds, 1.2% hits; AID 696, 2007; in the data active = activation fold above about 2
CYP2C9 act: human CYP2C9 activators, primary screen, biochemical, luminescence; Cytochrome P450 2C9 (Homo sapiens), P11712; recombinant CYP2C9, luciferin-H conversion; stronger effect = higher value; factor 1 = untreated enzyme, 0 = blocked; activation factor at 5 µM; 96,000 compounds, 1.4% hits; AID 1024, 2008;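 active = activation factor of 2 or more for CYP2C9 at a 5 µM dose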;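 note: 0 = sulfaphenazole-blocked wells and 1 = vehicle-only wells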
CYP2C19 inhib: blockers of cytochrome P450 2C19 activity – biochemical, luminescence, ADME assay, primary screen; P33261; AID 778, 2007; CYP2C19 Supersomes, luciferin-H EGE luminescence, 30 min; inhibition, % at 5 µM; 96,000 compounds, 21% hits;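 active = CYP2C19 inhibition above a set limit at 5 µM in the primary screen, cut at about 50% in these data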;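 note: plate controls were negative control wells for no effect and 2.5 mM tranylcypromine positive control for full effect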
Target sequence (P33261 whole entry, looked up): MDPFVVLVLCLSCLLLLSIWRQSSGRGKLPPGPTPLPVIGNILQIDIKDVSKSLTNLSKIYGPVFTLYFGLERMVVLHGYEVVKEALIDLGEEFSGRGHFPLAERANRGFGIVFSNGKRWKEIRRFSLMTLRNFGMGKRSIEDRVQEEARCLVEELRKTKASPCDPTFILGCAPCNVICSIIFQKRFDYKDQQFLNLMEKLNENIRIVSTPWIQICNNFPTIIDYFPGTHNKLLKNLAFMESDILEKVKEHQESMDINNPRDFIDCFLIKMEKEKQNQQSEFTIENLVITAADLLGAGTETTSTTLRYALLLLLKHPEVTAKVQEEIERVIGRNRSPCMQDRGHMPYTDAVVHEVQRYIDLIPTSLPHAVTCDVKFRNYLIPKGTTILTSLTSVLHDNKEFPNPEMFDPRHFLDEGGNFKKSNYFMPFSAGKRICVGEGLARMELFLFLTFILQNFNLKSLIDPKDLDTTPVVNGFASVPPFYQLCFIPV
CYP2C9 inh: blockers of cytochrome P450 2C9 activity – biochemical, luminescence, ADME assay, primary screen | P11712 | CYP2C9 Supersomes, luciferin-H conversion | 96,000 compounds, 20% hits | inhibition, % at 5 µM;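 active = blocking of liver enzyme CYP2C9 beyond about 50% at 5 µM, limit read from the data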
CYP2C19 activ: human CYP2C19 activators, primary screen, biochemical, luminescence | Cytochrome P450 2C19 (Homo sapiens), P33261 | recombinant CYP2C19, luciferin-H EGE luminescence; stronger effect = higher value; 0 = fully inhibited enzyme, 1 = untreated enzyme | activation factor at 5 µM | 96,000 tested, under 10 active;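 active = activation factor of at least 2 at 5 µM in the primary screen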;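 note: 0 = wells with 2.5 mM tranylcypromine and 1 = vehicle-only wells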
An asterisk follows results filed as active. Sampled rows, rich in hits. Any-hit rate of the full collection: about 31%.

SMILES	PLAP act	CYP2C9 act	CYP2C19 inhib	CYP2C9 inh	CYP2C19 activ
CC(=O)c1cccc(NC(=O)C=C(C)C)c1	0.8	1.1	11.3	-7.0	0.9
C=CCn1c(C)c(C(C)=O)c(N2CCN(c3ccccc3)CC2)nc1=S	1	0.9	8.6	12.5	0.9
COC(=O)c1ccc(OC(=O)C2CC(=O)N(c3ccc(C)cc3C)C2)cc1 (centres undefined)	0.9	1	4.1	-4.6	1
CC(C)(C)NC(=O)C(c1ccco1)N(C(=O)c1csnn1)c1ccccc1 (centres undefined)	1.2	0.9	13.1	10.2	0.9
CCOC(=O)N1CCN(c2ncnc3c2[nH]c2ccc(F)cc23)CC1	0.9	0.5	59.6*	48.7	0.4
O=C(CCc1ccc(S(=O)(=O)NCCc2ccccc2)cc1)Nc1ccc2c(c1)OCO2	0.9	0.2	90.3*	84.2*	0.1
Cc1cc(Cl)ccc1OCC(=O)OC(C)C(=O)N(C)C (centres undefined)	1.3	0.8	69.3*	24.1	0.3
CCOC(=O)c1cnn(-c2nc(SC)nc3sc4c(c23)CCC4)c1N	0.9	0.9	5.3	9.7	0.9
COc1ccc(C2CC(=O)C3=C(C2)Nc2ncnn2C3c2ccccc2)cc1 (centres undefined)	1	0.6	41.4	37.0	0.6
O=c1cc(CNCCCO)c2ccccc2[nH]1	1.1	1.2	-14.8	-22.9	1.1
CNc1nc(SCc2ccccc2)nc(N2CCOCC2)n1	0.8	0.5	68.6*	46.9	0.3
O=C(CSc1nnc(-c2cccs2)o1)N1CCCc2ccccc21	0.8	0.7	76.8*	32.5	0.2
Cc1ccc(S(=O)(=O)N2CCC(C(=O)NCCc3ccc(S(N)(=O)=O)cc3)CC2)cc1	0.9	1	9.0	-4.0	0.9
CCCCOc1ccc(CNC(=S)N/N=C/c2ccc(OC)c(OC)c2)cc1	1.7	0.4	8.0	60.3*	0.9
Cn1c(N2CCCCC2)nc2c1c(=O)n(Cc1cccc(Br)c1)c(=O)n2C	0.7	0.9	2.2	5.2	1
c1ccc(COc2ccc(CNCc3cccs3)cc2)cc1	0.9	0.8	54.4*	21.4	0.5
COc1ccc2[nH]cc(C(=O)CN(C)CCc3ccc(OC)c(OC)c3)c2c1	1.2	0.1	85.3*	91.4*	0.1
O=C(NCCCn1ccnc1)c1ccc(Br)o1	1.2	0.7	59.1*	34.5	0.4
CCn1c(SCC(=O)Nc2nonc2C)nnc1-c1ccoc1C	1	0.9	33.4	9.0	0.7
O=C(NC(=S)Nc1ccc(C(=O)N2CCOCC2)cc1)c1ccc([N+](=O)[O-])cc1	1	1	17.6	4.3	0.8
COC(=O)C(Sc1nc(C)cc(C)c1C#N)c1ccccc1 (centres undefined)	0.8	0.5	53.9*	46.1	0.5
CCOC(=O)c1cccc(NC(=O)CSc2nnc(-c3cccnc3)n2CC)c1	1.3	0.4	52.9*	63.7*	0.5
CCCc1nn2c(=O)c(C(c3cccc(Cl)c3)c3c(O)nc4sc(CCC)nn4c3=O)c(O)nc2s1	1	0.9	4.5	12.5	1
Cc1nc(N2CCN(Cc3ccccc3)CC2)nc2c1C(=O)CCC2	1.5	0.7	54.8*	32.7	0.5
Cc1ccc(OC(C)c2nnc(N)s2)cc1Cl (centres undefined)	0.7	0.5	67.8*	47.5	0.3
SMILES	PLAP act	CYP2C9 act	CYP2C19 inhib	CYP2C9 inh	CYP2C19 activ
CC1CCN(C(=O)CCCNC(=O)Cn2cnc3sc4c(c3c2=O)CCCC4)CC1	1.6	0.7	23.2	27.3	0.8
CC(C)n1cnc2cc(NCc3ccccn3)ccc21	1.5	0.8	2.0	17.8	1
CCCn1c(CNC(=O)c2ccccc2)nc2ccccc21	0.9	1	60.6*	0.2	0.4
Cc1nc2c(C(=O)NCc3ccc4c(c3)OCO4)cnn2c(C)c1Cc1ccc(F)cc1Cl	1.3	0.1	58.8*	85.7*	0.4
CC1=C(C(=O)N2CCOCC2)C(c2ccccc2F)C2=C(CCCC2=O)N1 (centres undefined)	0.9	1	9.5	-4.4	0.9
O=C(COC(=O)c1ccccc1)NCc1ccco1	0.9	1.2	10.6	-16.4	0.9
